Compounds with a hit are over-represented: about 1.5% of the library has one in this group of screens.
miR122 inh: blocks miR-122 activity in Huh7 sensor cells | Huh7 miR-122 Renilla luciferase sensor, 48 h; neutral wells = 0, positive control = 100 | activation (reporter increase), % at 12.5 µM | actives 0.3% (n = 340,000) | AID 602342;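 active = mean replicate activation score at least 90 and every replicate individually at or above 90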;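 note: higher luciferase means less miR-122 activity so hits act as miR-122 inhibitors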
Glyco luc inh: blocks N-linked glycosylation in D54 reporter cells; D54 ERlucT glycosylation luciferase reporter, 24 h; percent of 100 nM tunicamycin response; actives 0.23% (n = 360,000); reporter increase, % at 12.5 µM; AID 588692;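 active = mean luciferase reporter signal, scaled so untreated is 0 and the glycosylation-blocking control 100, at or above a set limit in every replicate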;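 note: luciferase carries N-glycosylation sites so blocking glycosylation raises the light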
NRP1-CendR mod: modulators of CendR peptide binding to human neuropilin-1. O14786. FAM-RPARPAR peptide binding to NRP-1, fluorescence polarization. inhibition, % at 25 µM. actives 0.85% (n = 360,000);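 active = inhibition or corrected inhibition above about 18%, plus a signal ratio from 0.5 to 1.5, limit read from the data, passing the limit was not always enough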
RAD54 branch: RAD54 (human) branch migration inhibition. Q92698. RAD54 Holliday junction branch migration, FAM/BHQ fluorescence. inhibition, % at 10.4 µM. actives 0.14% (n = 360,000). AID 602329;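 active = mean normalized replicate activity at least 40 and at least half of replicates scoring 40 or more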;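 note: inhibitors cause a drop in the FAM fluorescence signal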
Target sequence (Q92698 whole entry, looked up): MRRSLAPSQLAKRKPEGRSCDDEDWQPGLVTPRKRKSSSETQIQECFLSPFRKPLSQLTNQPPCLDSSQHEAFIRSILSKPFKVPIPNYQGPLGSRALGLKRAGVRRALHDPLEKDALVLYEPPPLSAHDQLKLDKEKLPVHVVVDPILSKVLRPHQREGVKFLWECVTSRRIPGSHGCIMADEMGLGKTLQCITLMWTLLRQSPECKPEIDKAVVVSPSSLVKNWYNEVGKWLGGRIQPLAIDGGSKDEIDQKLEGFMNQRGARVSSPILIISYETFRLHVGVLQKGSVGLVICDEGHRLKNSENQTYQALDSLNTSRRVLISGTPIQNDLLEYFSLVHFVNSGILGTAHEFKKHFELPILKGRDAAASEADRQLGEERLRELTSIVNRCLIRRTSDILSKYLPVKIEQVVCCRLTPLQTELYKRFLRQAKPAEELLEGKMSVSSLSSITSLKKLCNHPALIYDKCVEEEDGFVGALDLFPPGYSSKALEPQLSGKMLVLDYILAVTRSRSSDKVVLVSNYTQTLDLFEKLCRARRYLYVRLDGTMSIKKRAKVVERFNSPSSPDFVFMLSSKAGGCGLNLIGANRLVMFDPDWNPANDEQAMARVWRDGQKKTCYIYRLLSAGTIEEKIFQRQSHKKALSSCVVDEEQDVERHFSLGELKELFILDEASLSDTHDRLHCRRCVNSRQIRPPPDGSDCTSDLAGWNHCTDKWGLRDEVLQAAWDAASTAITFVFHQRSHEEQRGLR
RAD52 anneal inh: inhibitors of human RAD52 DNA annealing; inhibition, % at 18.7 µM; P43351; AID 651710; recombinant RAD52 DNA annealing, FRET fluorescence; actives 0.46% (n = 360,000);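 active = every replicate showing at least 50% inhibition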
DNA FID counter: counter-screen for HCV NS3 helicase inhibitors: DNA intercalator displacement; DNA fluorescent intercalator displacement, fluorescence; inhibition, % at 7.9 µM; actives 0.17% (n = 290,000); in the data active = inhibition above about 37%;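 note: higher means more ethidium bromide displaced from hairpin DNA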
Large screens that a line does not name were inactive; [ ] = dose if it differs, or a comment.

C[C@@H]1CN([C@@H](C)CO)C(=O)c2cccc(NC(=O)NC3CCCCC3)c2O[C@@H]1CN(C)Cc1ccc(Oc2ccccc2)cc1	none (no result: Glyco luc inh, NRP1-CendR mod, DNA FID counter)
O=C(Nc1c(C(=O)N2CCN(c3ccccn3)CC2)oc2ccccc12)c1ccc([N+](=O)[O-])cc1	miR122 inh 143
CCc1onc(C)c1C(=O)Nc1cc(C)ccc1OC	NRP1-CendR mod 34 (no result: miR122 inh)
CCOC(=O)C(C)(C)Sc1ncnc2nc[nH]c12	none (no result: RAD52 anneal inh)
CCCCn1nc2cc(C(=O)NCCc3cccs3)ccc2c1OCC	none
C[C@H](CO)N1C[C@H](C)[C@@H](CN(C)C(=O)Nc2ccc(F)cc2)Oc2c(NS(=O)(=O)c3ccccc3)cccc2C1=O	miR122 inh 128[16.7 µM] (no result: Glyco luc inh, NRP1-CendR mod, DNA FID counter)
O=C(C[C@H]1CC[C@@H]2[C@H](COC[C@H](O)CN2S(=O)(=O)c2ccc(F)cc2)O1)NCC1CCCCC1	RAD52 anneal inh 59 (no result: Glyco luc inh, NRP1-CendR mod, DNA FID counter)
O=C(CN1C(=O)NC2(CCCC2)C1=O)Nc1ccc(OC(F)(F)F)cc1	none
C[C@H]1CN([C@@H](C)CO)C(=O)Cc2cc(NC(=O)CCCN(C)C)ccc2O[C@@H]1CN(C)Cc1ccc(Oc2ccccc2)cc1	RAD52 anneal inh 52 (no result: Glyco luc inh, NRP1-CendR mod, DNA FID counter)
CCN1[C@@H]2c3ccc(-c4ccccc4)c(=O)n3C[C@H]1[C@H](CO)[C@H]2C(=O)NCCCN1CCOCC1	none (no result: miR122 inh, Glyco luc inh, NRP1-CendR mod, DNA FID counter)
CC(C)(C)n1nc(-c2ccc(Cl)cc2)c2c(N)ncnc21	none (no result: RAD54 branch, RAD52 anneal inh)
C[C@H]1NC(=O)[C@]2(C)[C@@H](c3ccccc3)[C@H]3COc4ccccc4[C@@H]3N2C1=O	none (no result: DNA FID counter)
COCC#Cc1cnc2c(c1)C(=O)N([C@@H](C)CO)C[C@@H](C)[C@@H](CN(C)C(=O)Cc1cccnc1)O2	none (no result: miR122 inh, Glyco luc inh, NRP1-CendR mod, RAD54 branch, DNA FID counter)
CCOC(=O)CSc1c(-c2cccs2)[nH]c2ccccc12	NRP1-CendR mod 24.8 (no result: RAD52 anneal inh)
NC(=O)CC(NC(=O)Cc1ccc(Cl)cc1)c1ccc(NC2CCCCC2)c([N+](=O)[O-])c1 (configuration not stated)	Glyco luc inh 45 (no result: DNA FID counter)
CC(C)OCCCNC(=O)c1cc2c(=O)n(C)c3ccccc3c2n1C	none (no result: miR122 inh)
COc1ccccc1NC(=S)N(Cc1ccc(Cl)cc1)CC1CCC(C(=O)O)CC1 (configuration not stated)	NRP1-CendR mod 28
CNC[C@@H]1Oc2ccc(NS(=O)(=O)c3ccccc3)cc2C(=O)N([C@@H](C)CO)C[C@H]1C	none (no result: Glyco luc inh, NRP1-CendR mod, DNA FID counter)
CCCn1nc2cc(C(=O)NCCc3ccc(C)cc3)ccc2c1OCC	NRP1-CendR mod 26
CO[C@H]1CN(C)C(=O)c2ccc(NC(=O)c3nc4ccccc4s3)cc2OC[C@H](C)N(Cc2cncnc2)C[C@@H]1C	none (no result: miR122 inh, Glyco luc inh, NRP1-CendR mod, DNA FID counter)
C[C@H]1CN([C@@H](C)CO)C(=O)c2cc(-c3ccc(F)cc3)cnc2O[C@H]1CN(C)C(=O)c1ccncc1	none (no result: Glyco luc inh, NRP1-CendR mod, RAD54 branch, RAD52 anneal inh, DNA FID counter)
O=C(O)C1CC(=O)N(c2ccc(Br)cc2)C1 (configuration not stated)	none (no result: miR122 inh, RAD54 branch, RAD52 anneal inh)
CC(=O)Nc1ccc(Nc2nnc(-c3ccc(C)c(S(=O)(=O)NCC4CCCO4)c3)c3ccccc23)cc1 (configuration not stated)	none
CCn1c(=S)sc2c(=O)n(CC(=O)NCCCc3ccccc3)c(C)nc21	NRP1-CendR mod 26.1
C[C@@]12CCC3[C@@](CCC4[C@@]3(C)CCC[C@@]4(C)C(=O)N3CCCCC3)(CC1=O)C2 (some centres not stated)	none (no result: miR122 inh, DNA FID counter)
COc1ccc(CN(C)C[C@@H]2Oc3ccc(NC(=O)Nc4c(C)noc4C)cc3C(=O)N([C@H](C)CO)C[C@H]2C)cc1	RAD54 branch 56 (no result: Glyco luc inh, NRP1-CendR mod, DNA FID counter)
Cc1ccc(C)c(S(=O)(=O)N/N=C/c2ccc(F)cc2)c1	none (no result: miR122 inh, RAD54 branch)
COc1ccc(-c2nc3ccccn3c2NC2CCCCC2)cc1SC1CCCCC1	miR122 inh 114.7 (no result: DNA FID counter)
CCn1cc(C(=O)NCCCN(C)C)c(=O)c2cc(F)c(N3CCN(C)CC3)cc21	DNA FID counter 68
CCCN1C[C@@H](C)[C@@H](OC)CN(C)C(=O)c2ccc(NC(=O)Nc3cccc(F)c3)cc2OC[C@H]1C	none (no result: Glyco luc inh, NRP1-CendR mod, DNA FID counter)
CC1CCc2[nH]c3ccc(C(=O)NCCCOC(C)C)cc3c2C1 (configuration not stated)	NRP1-CendR mod 34.8 (no result: miR122 inh, RAD54 branch)
CC(C)n1c(O)c(N=NC(=O)CNC(=O)Cc2ccc(Cl)cc2)c2ccccc21	NRP1-CendR mod 21
COCC(=O)Nc1ccc2c(c1)C(=O)N(C)[C@@H]1CC[C@H](CC(=O)NCCc3ccncc3)O[C@H]1CO2	none (no result: Glyco luc inh, NRP1-CendR mod, DNA FID counter)

Bioassay records as filed in PubChem.
